BAZ2B inh = BAZ2B (human) inhibition; Q9UIF8; AlphaScreen BAZ2B-H3K14Ac peptide displacement; Potency, µM (titrated, usually from 114 µM), for the others: top-dose activity change, negative = inhibition, usual class: inhibitors; 4.4% of 360,000 active; note: % is set by controls: 0 for no effect and ±100 for the full control effect; nearly all actives have a fitted effect of over 60% in size
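AlphaScreen luminescence quantifies BAZ2B engagement of H3K14Ac peptide; the protein and biotinylated peptide are both at 50 nM final, buffer PBS pH 7.4 with 0.01% Tween-20, all steps at room temperature.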
G9a block = G9a (human) methyltransferase inhibition; Potency, µM (highest dose often 102 µM), for the others: at the highest dose activity, negative = inhibition, actives largely listed as inhibitors; 8.8% of 350,000 active; AID 504332; G9a H3K9 monomethylation, AlphaScreen, 2 h; note: % is set by controls: 0 for no effect and ±100 for the full control effect; nearly all actives have a fitted effect of over 75% in size
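AlphaScreen detection with an anti-monomethyl H3K9 antibody quantified product after a 2 h room-temperature reaction containing 500 nM biotinylated H3K9 peptide, 20 µM SAM and 20 nM enzyme, which had been preincubated 15 min with compound.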
Sfp PPTase inh = blocks B. subtilis Sfp PPTase activity; 3.5% of 310,000 active; Q9F4F7; Potency, µM, for inactives: largest response in the series, negative = inhibition, most hits filed as inhibitors; Biochemical Sfp PPTase activity, qHTS; AID 1490;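 note: the enzyme is Sfp with the accession as filed and its product quenches rhodamine fluorescence; 0% = enzyme reaction without inhibitor and -100% = no enzyme wells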
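Fluorescence-quenching assay with 15 nM Sfp, 5 uM rhodamine-CoA and 12.5 uM BHQ-2-labelled ybbR peptide in pH 7.6 Hepes/MgCl2 buffer. Enzyme was pre-incubated with compound for 15 min at room temperature. Rate was taken from the 30-min fluorescence change (525/598 nm).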
HP1b chromo inh = HP1-beta chromodomain-methylated histone interaction inhibition. P83916. AlphaScreen HP1-beta / biotin-H3K9me3 peptide binding. Potency, µM (titrated, usually from 114 µM), inactives show at the highest dose activity change, negative = inhibition, usual class: inhibitors. 0.56% of 390,000 active; note: nearly all actives have a fitted effect of over 70% in size
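Compound inhibition of the preformed complex between 50 nM HP1-beta and 50 nM biotinylated H3K9me3 peptide was read by AlphaScreen. Buffer was PBS pH 7.4 with 0.01% Tween-20. Incubations ran 30 min at room temperature, with 10 ug/mL donor/acceptor beads.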
JMJD2A Tudor inh = inhibitors of human JMJD2A Tudor domain | O75164 | AlphaScreen JMJD2A-Tudor / H3K4me3 peptide binding | Potency, µM (series often up to 114 µM), for inactives: at the top dose activity change, negative = inhibition, usual class: inhibitors | 4.4% of 390,000 active; note: % is set by controls: 0 for no effect and ±100 for the full control effect; nearly all actives have a fitted effect of over 50% in size
Starred values were filed as active, the others as inactive; ? = inconclusive; . = no result shown; [ ] = another dose, or the depositor's remark. Most compounds without a hit are left out; they make up all but 12% or so of the library. Calls come from the whole dose curve; as a rule, active = well fitted curve in the direction sought with a large enough effect; inconclusive = small, poorly fitted or top-dose-only effect, or another doubt; inactive = no such curve, though single readings can be large; an effect the other way counts as inactive or inconclusive. Potency is the fitted concentration of half-maximal effect.

SMILES	BAZ2B inh	G9a block	Sfp PPTase inh	HP1b chromo inh	JMJD2A Tudor inh
Cc1c(Cc2ccccc2)c(=O)n2c([nH]c3ccccc32)c1C#N	-4%	0%	79µM*	64%	-10%[11.4 µM]
Cc1ccccc1CNC(=O)c1ccccc1SCC(=O)NCc1ccco1	-4%	13µM*	.	39%	-3%
CCSCCNC(=O)c1cc(-n2cnnc2)ccc1Cl	1%	2.5µM*	-1%	36%	-7%
O=C(CSc1nnc(-c2ccc(OC(F)F)cc2)o1)NC(=O)NCc1ccco1	50µM*	?	6%	10%	?
CC(=O)c1ccc(NC(=O)CCCCCn2nnc3ccccc3c2=O)cc1	6%	13%	-6%	33%	13%
O=C(Nc1cc(Cl)ccc1-n1cncn1)c1cc(F)cc(F)c1	9%	50µM*	.	12%	-5%
O=C(NCc1ccccc1)c1ccc2c(=O)n(CC3CCCO3)c(=S)[nH]c2c1 (stereo not drawn)	9%	-15%	3%	41%	89µM*
COc1ccc(-n2nc(C(=O)NCC(=O)NCC3CCCO3)c3ccccc3c2=O)cc1 (stereo not drawn)	-5%	-5%[12.7 µM]	13%	11%	-17%
O=C(CCS(=O)(=O)c1ccccc1)Nc1ccc(N2CCOCC2)cc1	-26%	56µM*	8%	7%	-26%
CCOC(=O)N1CCC(NC(=O)CSCc2nc(-c3ccc(C)cc3)oc2C)CC1	-16%	0%	11%	37%	-14%
CCC(CO)Oc1cc(NCc2ccccc2Cl)c2ncn(C(C)C)c2c1 (stereo not drawn)	?	-12%[2.33 µM]	.	-22%	50µM*
Cc1ccc(C2Nc3cccc4cccc(c34)N2)s1	?	13µM*	?	?	?
COc1ccccc1N=C1NC(=O)/C(=C/c2ccc(N(C)C)cc2)S1	45µM*	.	-15%	-21%	?
COc1cc2c(cc1OC)CN(Cc1cccs1)CC2	-39%	?	-23%	?	3.2µM*
O=c1[nH]c2cc3c(cc2cc1CN(Cc1nnnn1CC1CCCO1)C1CCCCC1)OCO3 (stereo not drawn)	-5%	?	-8%	40%	-25%[11.4 µM]
CCCCOC(=O)c1cc2c(cn1)[nH]c1ccccc12	.	31%[59 µM]	8%	.	.
Cc1cccc(C(=O)NCCc2nnc(SCC(=O)Nc3cccc(C(=O)O)c3)n2C)c1	-9%	8%[0.501 µM]	3%	20%	-8%
COc1ccccc1N1CCN(/N=C/C=C\c2ccccc2[N+](=O)[O-])CC1	13µM*	8.9µM*	-4%	14µM*	22µM*
NC(=O)CC(NC(=O)Cc1ccc(Cl)cc1)c1ccc(NCCc2ccccc2F)c([N+](=O)[O-])c1 (stereo not drawn)	-14%	-36%[12.7 µM]	-7%	25%	-23%
O=C(CN1CCN(c2ccccn2)CC1)NC1CCCC1	.	-13%[59 µM]	4%	42%	-14%[57.1 µM]
Clc1nssc1=Nc1ccc(Br)cc1	22µM*	3.2µM*	10µM*	32µM*	25µM*
CC1=NOC2(C1)N(C)c1ccccc1C2(C)C (stereo not drawn)	18%	-10%[59 µM]	-11%	19%	-17%
CCOc1ccc2c(c1)C(C)=CC(C)(C)N2C(=O)Nc1ccccc1	50µM*	50µM*	?	?	56µM*
COc1ccc(S(=O)(=O)NC(CC(=O)NC2CCCC2)c2ccco2)cc1 (stereo not drawn)	7%	4%	14%	17%	-15%
COc1cccc(-n2c(=O)c3cc(OC)c(OC)cc3n(CC(=O)Nc3cc(C)[nH]n3)c2=O)c1	50µM*	?	23%	34%	-18%
SMILES	BAZ2B inh	G9a block	Sfp PPTase inh	HP1b chromo inh	JMJD2A Tudor inh
Cn1c(=O)n(C)c2cc(S(=O)(=O)NCCc3ccccc3)ccc21	?	2%[59 µM]	-4%	39%	0%
NNC(=O)CNc1cccc(Cl)c1	2%	12%	8%	32%	-14%
O=C(Cc1ccc(Cl)cc1)Oc1cccc2cccnc12	10µM*	?	-6%	21%	25µM*
O=C1c2ccccc2NC(c2ccccc2O)N1Cc1ccccc1 (stereo not drawn)	.	.	.	.	-22%
O=[N+]([O-])c1cccc(-c2nc(Oc3ccc(Cl)cc3)c3ccccc3n2)c1	?	11µM*	-30%	.	.
COc1cc(C(=O)N2CCN(S(=O)(=O)c3cccs3)CC2)cc(OC)c1C	50µM*	4.5µM*	-54%	32%	79µM*
COc1ccc(-c2nnc3ccc(SCC(=O)N4CCCC4)nn23)cc1	9%	50µM*	?	43%	-9%
COc1ccc(Cn2c(C)nc([N+](=O)[O-])c2SCC(=O)O)cc1[N+](=O)[O-]	-15%	-1%	2%	31%	-5%
Cc1ccc(/C=c2\sc3n(c2=O)CN(c2cccc(Br)c2)CN=3)o1	?	?	20µM*	-7%	?
COc1cc(NC(=O)c2ccccc2F)c(OC)cc1NC(=O)CN1CCOCC1	-34%	45µM*	15%	19%	-20%
Cc1ccccc1C(=O)OC(C)CN1CCN(C)CC1 (stereo not drawn)	-26%	4%[59 µM]	4%	23%	-5%
COc1ccc(-c2nc(N)n(C(=O)c3cccs3)n2)cc1	-9%	-3%[59 µM]	-1%	12%	89µM*
Cc1c(NC(=O)C(C)OC(=O)CNC(=O)c2ccccc2)c(=O)n(-c2ccccc2)n1C (stereo not drawn)	5%	-3%[59 µM]	9%	21%	2%
Nc1ccc(CCn2ccnc2)cc1	45µM*	-12%	24%	37%	79µM*
O=C1S/C(=C\c2ccc(N3CCOCC3)o2)C(=O)N1c1ccccc1	?	5µM*	4µM*	-9%	-4%[11.4 µM]
COC(=O)N[C@@H](/C=C/c1ccccc1)[C@@H](C)[N+](=O)[O-]	.	.	-8%	.	.
O=c1/c(=C/c2ccco2)sc2n1CN(c1cccc(Br)c1)CN=2	?	-40%[12.7 µM]	2%	?	?
CCCCC(=O)Nc1ncc([N+](=O)[O-])s1	-38%	?	13%	3%	-15%
CCOc1ccc(/C=N/Nc2ccc(C(F)(F)F)cc2[N+](=O)[O-])cc1O	?	45µM*	-5%	-30%	-30%

From PubChem BioAssay
